Compound activity deposited in PubChem BioAssay by several laboratories.
Peg3 prom inh: inhibitors of Peg3 promoter; HeLa PEG-Prom luciferase reporter, luminescence, overnight; inhibition, % at 20 µM; actives 1.7% (n = 360,000); AID 588405;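 active means inhibition of at least 50% at 20 µM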
KKLEB tox: counter-screen for CF NF-kB inhibitors: cytotoxicity; actives 0.36% (n = 360,000); AID 602141; activity change (cytotoxicity), % at 5 µM; KKLEB CF airway cells viability, ATPlite luminescence, overnight; stronger effect = lower value; cells stimulated with P. aeruginosa culture filtrate;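 active means corrected activity change at or below -50% at 5 µM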
CF NFkB block: blocks PAF-induced NF-kB reporter in cystic fibrosis cells; actives 0.86% (n = 360,000); KKLEB NF-kB-GFP reporter, GFP fluorescence overnight; inhibition, % at 5 µM;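 active means at least 50% inhibition at 5 µM, scaled per plate between neutral and stimulator controls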;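 further: PAF is a Pseudomonas aeruginosa culture filtrate used as stimulus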
TRPM1 prom inh: inhibitors of MITF-driven TRPM1 promoter in melanoma cells; SK-MEL-5 TRPM1 promoter luciferase, 24 h; inhibition, % at 12.5 µM; actives 0.83% (n = 330,000);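 active means mean inhibition across replicates of 60% or more, whatever share of single replicates reaches that level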
Beta2AR agonist: human beta-2 adrenergic receptor agonism by FAP; Am2.2-beta2AR cells, FAP receptor internalization, flow cytometry; P07550; actives 0.43% (n = 340,000); AID 504454; response, % (test concentration not listed);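 active means response above a set limit, near 3 SD of response in nonfluorescent compounds, cut at about 42% in these data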
Target sequence (P07550 whole entry, looked up): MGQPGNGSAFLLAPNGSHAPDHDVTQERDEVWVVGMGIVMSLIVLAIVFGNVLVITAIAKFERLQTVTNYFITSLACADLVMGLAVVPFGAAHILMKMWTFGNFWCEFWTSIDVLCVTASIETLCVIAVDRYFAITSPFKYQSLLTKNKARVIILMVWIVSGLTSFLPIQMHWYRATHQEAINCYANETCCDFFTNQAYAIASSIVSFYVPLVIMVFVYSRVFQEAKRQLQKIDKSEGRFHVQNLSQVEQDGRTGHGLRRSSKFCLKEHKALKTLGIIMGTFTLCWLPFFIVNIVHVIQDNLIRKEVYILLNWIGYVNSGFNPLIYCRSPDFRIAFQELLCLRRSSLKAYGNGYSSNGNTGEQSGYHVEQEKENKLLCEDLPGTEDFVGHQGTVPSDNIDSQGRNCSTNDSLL
HIF-2a inh: HIF-2a inhibition. AID 624352. 786-0 RCC cells HIF-2a reporter, luciferase luminescence, overnight. inhibition, % at 18.8 µM. actives 0.72% (n = 360,000);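 active means inhibition of the luminescence signal of 40% or more relative to plate controls, in a single-dose primary screen at 18.75 µM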
CF NFkB inh conf: confirmation of cystic fibrosis induced NF-kB inhibitors | shares compounds with CF NFkB block | KKLEB CF airway cells, PAF-induced NF-kB-GFP fluorescence, overnight | inhibition, % at 5 µM | actives 64% (n = 1,300) | AID 602472; in the data active means inhibition above about 40%;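 further: stimulus PAF is a Pseudomonas aeruginosa filtrate and not platelet activating factor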
Numbers stand for hits; - = inactive; . = no result given. Rows were chosen to be rich in hits. Some 2.8% of all compounds tested hit in one or more screens of this group.

SMILES	Peg3 prom inh	KKLEB tox	CF NFkB block	TRPM1 prom inh	Beta2AR agonist	HIF-2a inh	CF NFkB inh conf
Cc1ccc(F)c(CNC(=O)C2(C)CCCN2C(=O)C(C)C)c1F (stereo not drawn)	-	-	-	.	.	-	.
Nc1ccc(-c2ccc(C(=O)O)s2)cn1	-	-	-	-	-	-	.
Cc1cc(Br)ccc1NC(=O)CNC(=O)CN1C(=O)NC2(CCCCCC2)C1=O	-	-	-	-	-	-	.
Cc1ccc(C(=O)NCCN2CCC(n3c(=O)[nH]c4ccccc43)CC2)cc1	.	.	.	.	.	-	.
O=C(NC1CCCC(C(F)(F)F)C1)c1ccc([N+](=O)[O-])o1 (stereo not drawn)	71.3	-	92.4	66.0	-	-	53.3
Oc1ccc(Br)cc1-c1nc2cnccn2c1NC1CCCCC1	-	-	-	-	-	-	.
Cc1ccc(C(=O)Nc2cccc(C(F)(F)F)c2)cc1Nc1cnccn1	-	-	50.8	-	-	-	42.9
CCCCCCSc1cc(-c2nc3ccc(C)cn3c2NCc2ccccc2)ccc1OC	-	-	52.8	-	-	-	-
c1cncc(-c2ccc3ncnc(NCc4ccc5c(c4)OCO5)c3c2)c1	-	-	54.6	-	-	-	64.6
COc1ccc(CN(C(=O)CSc2nnc(-c3c[nH]c4ccccc34)o2)c2ccc(F)cc2)cc1OC	107	-	63	-	-	-	68
Cc1cccc(N2C(=O)C3CCCN3C2=S)c1C (stereo not drawn)	-	-	-	-	-	-	.
O=[N+]([O-])c1ccc(Oc2ccc(F)cc2)c2ccncc12	-	-	59	-	-	-	63
C=CCN(CC=C)c1ncnc2[nH]ncc12	-	-	65.0	-	-	-	63.0
COc1ccc2c(=O)cc(-c3ccncc3)oc2c1OC	88.6	-	59.4	-	-	-	77.0
O=C(CCS(=O)(=O)c1ccccc1)N(CCCN1CCOCC1)c1nc2ccc(F)cc2s1	94.3	-	59.1	-	-	-	-
CC(=O)Nc1ccc(NC(=O)Cc2ccc(-c3ccccc3)cc2)cc1	-	-	-	-	-	-	.
COc1cc(OC)c2c(-c3cccc(-c4ccc(O)cc4)c3)cc(=O)oc2c1	-	-	-	-	-	-	.
CC1(C(=O)NCc2cccs2)CCN1C(=O)Cc1cccc2ccccc12 (stereo not drawn)	-	-	-	.	.	-	.
CC(=O)NCCNc1nc(NC(C)C)nc2cc(-c3ccccc3)sc12	-	-	-	.	.	-	.
COc1cc2cncc(Cc3ccc(Cl)cc3)c2cc1OC	-	-	72.5	-	-	-	87.0
Cc1nn(-c2ccccn2)c2c1-c1nc(N)ncc1CC2	-	-	57.9	-	-	-	54.4
CCn1c(SC)nc2cc(S(=O)(=O)N3CCCCC3)ccc21	-	-	52	-	-	-	41
COCCCNC(=O)c1cccc2c(-c3cccc(C(N)=O)c3)coc12	-	-	-	.	.	-	.
O=S(=O)(Nc1ccccc1)c1ccc(-c2cnc(C3CC3)o2)cc1	-	-	-	-	-	-	.
Cc1ccc(C(=O)Nc2cccc(C(F)(F)F)c2)cc1NC(=O)c1ccno1	-	-	59.5	-	-	-	71.1
O=C(Nc1cccc(Cl)c1)C1C2C=CC3(O2)C1C(=O)N(CCCN1CCCCC1)C3C(=O)NC1CCCCC1 (stereo not drawn)	-	-	-	-	-	-	.
COC(=O)c1ccc(NC(=O)c2ccc(NC(=O)c3ccco3)cc2)cc1	-	-	-	-	-	-	.
CC1(C(=O)NCc2ccccc2)CN(S(C)(=O)=O)CC(=O)N1Cc1cccc(F)c1 (stereo not drawn)	.	.	.	.	.	-	.
CC(C)C[C@H]1CNC(=O)C(=O)N1CC1CCN(CCc2ccccc2)CC1	-	-	-	.	.	-	.
